What was measured:
Assay in all cases: DAPPL (digital affinity profiling via proximity ligation, sequencing); 10 mM Tris-HCl pH 7.5, 50 mM NaCl, 1 mM DTT, 4% glycerol, room temperature, 30 min; GST-TFs on glutathione beads, 16-mer random dsDNA library, 0.1% formaldehyde crosslink after washing; high values mean tight binding
[1] = target: T1, FEV (Homo sapiens, UniProt Q99581 1-238); conditions: protein: recombinant; tags: N-terminal GST; dsDNA, one strand shown
T1 sequence: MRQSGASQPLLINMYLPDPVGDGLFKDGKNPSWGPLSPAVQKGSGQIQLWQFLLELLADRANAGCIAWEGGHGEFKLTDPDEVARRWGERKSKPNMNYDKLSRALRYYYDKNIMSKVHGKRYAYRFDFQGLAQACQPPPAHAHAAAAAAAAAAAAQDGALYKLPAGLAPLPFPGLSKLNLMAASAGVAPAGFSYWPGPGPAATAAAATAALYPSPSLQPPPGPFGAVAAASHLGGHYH
Outline: (§1)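 Sequencing on an Illumina NextSeq500 followed washing, crosslinking with 0.1% formaldehyde, proximity ligation (BsaI/T4 ligase, 1 h, 37 °C) and PCR amplification of pools that had been incubated for 30 min at room temperature with 200 nmole of a random double-stranded 16-mer DNA library in Tris/NaCl/DTT/glycerol buffer. Each pool held DNA-barcoded human transcription factors, expressed in yeast as GST fusions and captured on glutathione beads, plus a tag-only sample. Binding signal is a hexamer's read frequency for a factor divided by its frequency in the tag-only sample.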

[2] = target: ETV5 (Homo sapiens, UniProt P41161 1-510); conditions: protein: recombinant; tags: N-terminal GST; dsDNA, one strand shown
Chain of ETV5 (P41161 whole entry): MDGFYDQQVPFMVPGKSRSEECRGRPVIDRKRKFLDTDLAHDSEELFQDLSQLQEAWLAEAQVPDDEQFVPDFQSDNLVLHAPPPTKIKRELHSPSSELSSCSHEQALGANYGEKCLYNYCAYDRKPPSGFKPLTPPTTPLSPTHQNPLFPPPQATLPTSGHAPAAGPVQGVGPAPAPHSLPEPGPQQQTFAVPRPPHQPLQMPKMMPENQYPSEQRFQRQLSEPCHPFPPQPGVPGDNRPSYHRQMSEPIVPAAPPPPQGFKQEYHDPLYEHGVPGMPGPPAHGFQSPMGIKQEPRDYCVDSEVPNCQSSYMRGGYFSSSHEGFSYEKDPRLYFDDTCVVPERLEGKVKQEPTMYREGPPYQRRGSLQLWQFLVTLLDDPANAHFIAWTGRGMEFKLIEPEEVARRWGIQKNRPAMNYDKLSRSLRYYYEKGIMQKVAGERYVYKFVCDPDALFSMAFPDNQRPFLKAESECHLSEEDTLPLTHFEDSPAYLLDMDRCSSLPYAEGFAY
Outline: as §1

[3] = target: HSF1 (Homo sapiens, UniProt Q00613 1-529); conditions: protein: recombinant; tags: N-terminal GST; chain copies: 3; dsDNA, one strand shown
Chain of HSF1 (Q00613 whole entry): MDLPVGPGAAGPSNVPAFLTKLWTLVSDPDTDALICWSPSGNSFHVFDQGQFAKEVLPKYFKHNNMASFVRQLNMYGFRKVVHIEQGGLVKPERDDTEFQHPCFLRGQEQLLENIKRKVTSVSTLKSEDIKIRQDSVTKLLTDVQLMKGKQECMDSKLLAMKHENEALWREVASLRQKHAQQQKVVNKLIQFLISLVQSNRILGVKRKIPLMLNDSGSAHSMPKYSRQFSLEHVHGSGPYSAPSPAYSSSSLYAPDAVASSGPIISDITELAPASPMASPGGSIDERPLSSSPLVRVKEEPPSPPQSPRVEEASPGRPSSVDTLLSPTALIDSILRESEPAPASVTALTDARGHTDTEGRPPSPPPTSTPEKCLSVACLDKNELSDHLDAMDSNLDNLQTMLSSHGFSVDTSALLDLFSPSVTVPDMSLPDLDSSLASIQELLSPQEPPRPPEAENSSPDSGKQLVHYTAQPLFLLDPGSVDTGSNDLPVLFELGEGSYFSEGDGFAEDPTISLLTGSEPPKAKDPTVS
Outline: as §1

[4] = target: T2, SPIC (Homo sapiens, UniProt Q8N5J4 1-248); conditions: protein: recombinant; tags: N-terminal GST; dsDNA, one strand shown
T2 sequence: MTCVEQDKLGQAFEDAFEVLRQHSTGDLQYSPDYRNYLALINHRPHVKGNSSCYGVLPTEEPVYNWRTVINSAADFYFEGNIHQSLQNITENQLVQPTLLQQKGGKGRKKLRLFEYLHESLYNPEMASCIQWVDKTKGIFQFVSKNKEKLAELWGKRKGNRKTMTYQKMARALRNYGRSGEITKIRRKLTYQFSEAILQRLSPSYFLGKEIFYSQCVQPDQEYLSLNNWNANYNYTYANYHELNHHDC
Outline: as §1

[5] = target: ELF4 (Homo sapiens, UniProt Q99607 1-663); conditions: protein: recombinant; tags: N-terminal GST; dsDNA, one strand shown
Chain of ELF4 (Q99607 whole entry): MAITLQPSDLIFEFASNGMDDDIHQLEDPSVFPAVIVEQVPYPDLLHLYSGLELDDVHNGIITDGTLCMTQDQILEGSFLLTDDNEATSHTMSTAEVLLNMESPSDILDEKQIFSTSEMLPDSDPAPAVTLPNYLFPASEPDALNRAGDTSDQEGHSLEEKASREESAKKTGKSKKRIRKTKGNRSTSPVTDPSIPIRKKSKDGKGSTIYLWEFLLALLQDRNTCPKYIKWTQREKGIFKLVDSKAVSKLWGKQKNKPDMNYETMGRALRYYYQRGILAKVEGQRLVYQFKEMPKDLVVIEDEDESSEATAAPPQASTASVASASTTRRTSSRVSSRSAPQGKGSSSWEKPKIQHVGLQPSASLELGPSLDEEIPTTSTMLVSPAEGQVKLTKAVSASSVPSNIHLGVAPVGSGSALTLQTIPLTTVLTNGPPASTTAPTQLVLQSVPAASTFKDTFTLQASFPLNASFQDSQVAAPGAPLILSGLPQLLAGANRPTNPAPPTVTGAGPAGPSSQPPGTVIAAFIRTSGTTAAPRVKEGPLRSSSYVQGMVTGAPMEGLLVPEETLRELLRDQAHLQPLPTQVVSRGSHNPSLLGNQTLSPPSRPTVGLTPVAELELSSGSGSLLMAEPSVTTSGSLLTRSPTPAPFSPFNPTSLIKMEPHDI
Outline: as §1

[6] = target: T3, ELK4 (Homo sapiens, UniProt P28324-2 1-405); conditions: protein: recombinant; tags: N-terminal GST; dsDNA, one strand shown
T3 sequence: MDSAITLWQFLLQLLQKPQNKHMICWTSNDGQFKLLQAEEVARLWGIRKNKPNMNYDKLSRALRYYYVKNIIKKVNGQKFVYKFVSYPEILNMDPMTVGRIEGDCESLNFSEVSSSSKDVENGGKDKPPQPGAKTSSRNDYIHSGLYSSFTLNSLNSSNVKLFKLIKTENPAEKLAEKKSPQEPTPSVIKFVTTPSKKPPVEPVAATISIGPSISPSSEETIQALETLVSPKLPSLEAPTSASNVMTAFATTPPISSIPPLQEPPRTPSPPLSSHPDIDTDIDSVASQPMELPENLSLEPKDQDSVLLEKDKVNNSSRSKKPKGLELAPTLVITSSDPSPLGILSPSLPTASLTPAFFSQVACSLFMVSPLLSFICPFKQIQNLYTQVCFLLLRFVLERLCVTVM
Outline: as §1

[7] = target: T4, ETV2 (Homo sapiens, UniProt O00321 1-342); conditions: protein: recombinant; tags: N-terminal GST; dsDNA, one strand shown
T4 sequence: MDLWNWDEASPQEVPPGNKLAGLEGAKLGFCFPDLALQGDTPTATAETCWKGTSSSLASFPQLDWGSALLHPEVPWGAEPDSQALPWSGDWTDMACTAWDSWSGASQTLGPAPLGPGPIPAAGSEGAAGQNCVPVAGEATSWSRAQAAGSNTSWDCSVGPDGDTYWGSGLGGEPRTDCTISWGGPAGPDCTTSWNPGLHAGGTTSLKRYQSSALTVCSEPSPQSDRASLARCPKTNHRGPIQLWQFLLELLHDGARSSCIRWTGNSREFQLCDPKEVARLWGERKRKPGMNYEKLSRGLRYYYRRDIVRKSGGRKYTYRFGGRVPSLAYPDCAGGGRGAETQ
Outline: as §1

[8] = target: T5, ELF3 (Homo sapiens, UniProt P78545 1-371); conditions: protein: recombinant; tags: N-terminal GST; dsDNA, one strand shown
T5 sequence: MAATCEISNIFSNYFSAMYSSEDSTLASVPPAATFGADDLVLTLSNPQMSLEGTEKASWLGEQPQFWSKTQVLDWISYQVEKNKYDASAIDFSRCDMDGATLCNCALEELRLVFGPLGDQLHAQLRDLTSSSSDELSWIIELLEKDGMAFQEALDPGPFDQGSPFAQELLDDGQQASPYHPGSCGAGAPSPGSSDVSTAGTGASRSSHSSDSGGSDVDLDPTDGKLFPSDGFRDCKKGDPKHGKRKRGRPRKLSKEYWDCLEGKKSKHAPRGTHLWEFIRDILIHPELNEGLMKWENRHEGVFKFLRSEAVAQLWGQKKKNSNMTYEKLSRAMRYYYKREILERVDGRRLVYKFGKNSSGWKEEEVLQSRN
Outline: as §1

[9] = target: CRX (Homo sapiens, UniProt O43186 1-299); conditions: protein: recombinant; tags: N-terminal GST; dsDNA, one strand shown
Chain of CRX (O43186 whole entry): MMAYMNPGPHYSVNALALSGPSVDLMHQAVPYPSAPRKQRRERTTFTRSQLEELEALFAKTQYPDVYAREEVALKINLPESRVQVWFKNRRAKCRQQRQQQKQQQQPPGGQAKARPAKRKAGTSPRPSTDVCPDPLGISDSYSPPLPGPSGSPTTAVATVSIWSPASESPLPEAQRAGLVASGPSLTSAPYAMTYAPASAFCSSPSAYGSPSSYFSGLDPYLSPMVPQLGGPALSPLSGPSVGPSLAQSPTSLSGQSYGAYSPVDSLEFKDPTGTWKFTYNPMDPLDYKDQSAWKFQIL
Outline: as §1

[10] = target: ETV1 (Homo sapiens, UniProt P50549 1-477); conditions: protein: recombinant; tags: N-terminal GST; dsDNA, one strand shown
Chain of ETV1 (P50549 whole entry): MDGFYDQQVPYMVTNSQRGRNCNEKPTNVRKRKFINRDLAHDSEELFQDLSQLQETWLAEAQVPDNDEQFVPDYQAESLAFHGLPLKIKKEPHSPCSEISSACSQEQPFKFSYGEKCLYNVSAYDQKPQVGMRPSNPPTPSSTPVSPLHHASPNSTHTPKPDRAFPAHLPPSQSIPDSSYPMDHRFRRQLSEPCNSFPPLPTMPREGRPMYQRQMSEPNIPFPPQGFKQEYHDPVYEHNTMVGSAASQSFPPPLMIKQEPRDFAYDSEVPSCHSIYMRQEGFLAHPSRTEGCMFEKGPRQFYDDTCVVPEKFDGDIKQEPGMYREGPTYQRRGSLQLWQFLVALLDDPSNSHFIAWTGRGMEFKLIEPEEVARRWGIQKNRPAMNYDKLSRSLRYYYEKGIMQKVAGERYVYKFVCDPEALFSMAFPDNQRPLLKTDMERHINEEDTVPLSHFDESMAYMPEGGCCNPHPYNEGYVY
Outline: as §1

[11] = target: T6, ERF (Homo sapiens, UniProt P50548 1-548); conditions: protein: recombinant; tags: N-terminal GST; dsDNA, one strand shown
T6 sequence: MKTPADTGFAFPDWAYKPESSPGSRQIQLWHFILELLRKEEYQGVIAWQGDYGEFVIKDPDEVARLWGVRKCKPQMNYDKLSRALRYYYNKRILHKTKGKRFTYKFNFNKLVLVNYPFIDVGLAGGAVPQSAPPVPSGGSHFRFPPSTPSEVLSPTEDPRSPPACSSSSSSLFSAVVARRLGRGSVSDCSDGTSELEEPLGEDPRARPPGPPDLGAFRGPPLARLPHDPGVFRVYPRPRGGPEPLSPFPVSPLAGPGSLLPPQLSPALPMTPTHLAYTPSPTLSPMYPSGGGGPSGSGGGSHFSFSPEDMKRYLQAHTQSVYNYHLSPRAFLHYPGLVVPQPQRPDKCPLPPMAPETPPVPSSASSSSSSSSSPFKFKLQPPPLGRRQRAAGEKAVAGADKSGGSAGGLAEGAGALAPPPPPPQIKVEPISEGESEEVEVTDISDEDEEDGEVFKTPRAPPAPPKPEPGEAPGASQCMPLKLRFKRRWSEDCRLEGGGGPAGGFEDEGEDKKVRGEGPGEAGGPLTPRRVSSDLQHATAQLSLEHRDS
Outline: as §1

[12] = target: T7, ETV3L (Homo sapiens, UniProt Q6ZN32 1-361); conditions: protein: recombinant; tags: N-terminal GST; dsDNA, one strand shown
T7 sequence: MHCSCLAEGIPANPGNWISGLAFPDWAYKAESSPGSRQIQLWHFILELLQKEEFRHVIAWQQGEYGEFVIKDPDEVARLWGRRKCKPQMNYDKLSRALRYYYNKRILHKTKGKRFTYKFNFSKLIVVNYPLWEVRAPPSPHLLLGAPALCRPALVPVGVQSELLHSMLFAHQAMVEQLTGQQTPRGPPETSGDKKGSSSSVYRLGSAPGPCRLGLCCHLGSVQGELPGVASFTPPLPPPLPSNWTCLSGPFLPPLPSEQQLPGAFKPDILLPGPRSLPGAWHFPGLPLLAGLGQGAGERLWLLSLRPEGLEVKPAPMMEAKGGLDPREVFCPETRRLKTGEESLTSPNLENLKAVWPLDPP
Outline: as §1

[13] = target: T8, ETS2 (Homo sapiens, UniProt P15036 1-469); conditions: protein: recombinant; tags: N-terminal GST; dsDNA, one strand shown
T8 sequence: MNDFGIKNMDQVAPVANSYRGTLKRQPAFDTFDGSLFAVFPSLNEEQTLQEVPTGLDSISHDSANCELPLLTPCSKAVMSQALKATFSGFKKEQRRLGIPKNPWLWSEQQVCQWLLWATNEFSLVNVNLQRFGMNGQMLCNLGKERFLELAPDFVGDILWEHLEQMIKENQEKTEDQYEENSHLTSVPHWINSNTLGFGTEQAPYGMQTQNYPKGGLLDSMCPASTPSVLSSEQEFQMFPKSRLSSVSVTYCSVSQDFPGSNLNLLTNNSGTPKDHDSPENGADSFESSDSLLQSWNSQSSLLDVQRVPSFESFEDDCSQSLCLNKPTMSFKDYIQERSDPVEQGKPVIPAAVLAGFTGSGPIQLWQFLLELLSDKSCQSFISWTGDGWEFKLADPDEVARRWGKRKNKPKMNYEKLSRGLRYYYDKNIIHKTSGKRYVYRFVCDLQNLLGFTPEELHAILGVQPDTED
Outline: as §1

[14] = target: T9, SPDEF (Homo sapiens, UniProt O95238 1-335); conditions: protein: recombinant; tags: N-terminal GST; dsDNA, one strand shown
T9 sequence: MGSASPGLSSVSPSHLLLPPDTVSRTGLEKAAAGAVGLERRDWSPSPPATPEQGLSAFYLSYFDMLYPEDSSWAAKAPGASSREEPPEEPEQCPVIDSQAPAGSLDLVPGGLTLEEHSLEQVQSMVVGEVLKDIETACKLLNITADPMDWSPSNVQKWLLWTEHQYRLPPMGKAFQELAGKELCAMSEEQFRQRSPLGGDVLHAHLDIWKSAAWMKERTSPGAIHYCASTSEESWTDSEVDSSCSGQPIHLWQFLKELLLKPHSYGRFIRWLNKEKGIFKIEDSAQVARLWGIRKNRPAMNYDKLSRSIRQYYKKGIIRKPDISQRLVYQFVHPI
Outline: as §1

[15] = target: T10, ETV7 (Homo sapiens, UniProt Q9Y603 1-341); conditions: protein: recombinant; tags: N-terminal GST; dsDNA, one strand shown
T10 sequence: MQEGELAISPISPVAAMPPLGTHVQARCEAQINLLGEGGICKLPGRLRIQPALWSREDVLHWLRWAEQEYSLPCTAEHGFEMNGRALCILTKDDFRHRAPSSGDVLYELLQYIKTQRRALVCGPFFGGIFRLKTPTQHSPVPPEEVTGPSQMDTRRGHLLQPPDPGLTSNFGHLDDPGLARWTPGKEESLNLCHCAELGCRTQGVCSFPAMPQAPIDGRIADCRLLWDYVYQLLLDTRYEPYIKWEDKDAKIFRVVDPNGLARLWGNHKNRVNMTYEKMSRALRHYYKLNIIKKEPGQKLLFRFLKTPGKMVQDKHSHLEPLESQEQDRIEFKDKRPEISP
Outline: as §1

[16] = target: T11, ELF5 (Homo sapiens, UniProt Q9UKW6-2 1-255); conditions: protein: recombinant; tags: N-terminal GST; dsDNA, one strand shown
T11 sequence: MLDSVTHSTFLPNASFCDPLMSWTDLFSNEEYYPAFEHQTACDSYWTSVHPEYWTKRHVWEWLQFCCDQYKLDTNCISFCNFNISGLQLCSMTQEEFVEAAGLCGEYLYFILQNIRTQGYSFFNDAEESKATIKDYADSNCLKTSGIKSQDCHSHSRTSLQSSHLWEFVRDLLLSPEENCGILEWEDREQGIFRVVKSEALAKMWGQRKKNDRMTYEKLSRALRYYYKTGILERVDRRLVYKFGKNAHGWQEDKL
Outline: as §1

[17] = target: T12, ETV3 (Homo sapiens, UniProt P41162-2 1-143); conditions: protein: recombinant; tags: N-terminal GST; dsDNA, one strand shown
T12 sequence: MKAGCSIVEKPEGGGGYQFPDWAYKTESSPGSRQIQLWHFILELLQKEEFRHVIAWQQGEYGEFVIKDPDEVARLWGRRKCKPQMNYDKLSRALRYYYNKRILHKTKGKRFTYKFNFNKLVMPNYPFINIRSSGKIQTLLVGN
Outline: as §1

[18] = target: ETV6 (Homo sapiens, UniProt P41212 1-452); conditions: protein: recombinant; tags: N-terminal GST; dsDNA, one strand shown
Chain of ETV6 (P41212 whole entry): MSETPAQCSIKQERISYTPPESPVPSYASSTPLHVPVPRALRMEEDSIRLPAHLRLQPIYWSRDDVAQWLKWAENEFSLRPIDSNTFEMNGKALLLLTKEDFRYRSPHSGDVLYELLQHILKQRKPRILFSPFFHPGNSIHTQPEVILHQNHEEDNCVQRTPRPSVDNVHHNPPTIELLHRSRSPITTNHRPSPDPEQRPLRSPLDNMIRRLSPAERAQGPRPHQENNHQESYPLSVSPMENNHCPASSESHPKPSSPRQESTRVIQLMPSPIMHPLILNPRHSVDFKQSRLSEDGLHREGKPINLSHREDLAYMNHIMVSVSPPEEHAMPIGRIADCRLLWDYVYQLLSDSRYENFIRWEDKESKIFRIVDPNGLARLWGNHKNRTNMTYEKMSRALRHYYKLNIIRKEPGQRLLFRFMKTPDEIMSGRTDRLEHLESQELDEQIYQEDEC
Outline: as §1

ATGAGC
binding signal [1]: 1.24 fold enrichment (6-mer frequency, TF over GST control) | binding signal [2]: 1.23 fold enrichment (6-mer frequency, TF over GST control) | binding signal [3]: 1.13 fold enrichment (6-mer frequency, TF over GST control) | binding signal [4]: 1.29 fold enrichment (6-mer frequency, TF over GST control) | binding signal [5]: 1.29 fold enrichment (6-mer frequency, TF over GST control) | binding signal [6]: 1.26 fold enrichment (6-mer frequency, TF over GST control) | binding signal [7]: 1.3 fold enrichment (6-mer frequency, TF over GST control) | binding signal [8]: 1.35 fold enrichment (6-mer frequency, TF over GST control) | binding signal [9]: 1.31 fold enrichment (6-mer frequency, TF over GST control) | binding signal [10]: 1.14 fold enrichment (6-mer frequency, TF over GST control) | binding signal [11]: 1.29 fold enrichment (6-mer frequency, TF over GST control) | binding signal [12]: 1.14 fold enrichment (6-mer frequency, TF over GST control) | binding signal [13]: 1.26 fold enrichment (6-mer frequency, TF over GST control) | binding signal [14]: 1.12 fold enrichment (6-mer frequency, TF over GST control) | binding signal [15]: 1.15 fold enrichment (6-mer frequency, TF over GST control) | binding signal [16]: 1.12 fold enrichment (6-mer frequency, TF over GST control) | binding signal [17]: 1.34 fold enrichment (6-mer frequency, TF over GST control) | binding signal [18]: 1.24 fold enrichment (6-mer frequency, TF over GST control)

Reference: PMC7862700, “An all-to-all approach to the identification of sequence-specific readers for epigenetic DNA modifications on cytosine”
